Test results as given in PubChem BioAssay (NCATS).
Results filed as inconclusive are left out. Unmarked numbers belong to inactive results. Calls of active or inactive are those of the source. The call rests on the fitted dose curve; in most records, active means well fitted cell-killing curve with a large enough effect; inconclusive means small, poorly fitted or top-dose-only effect; inactive means flat fitted curve, though single readings scatter.

Experiment: Cell Viability - LYMP2-024 (AID 988);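 further: plate controls were DMSO only for no effect and 92 µM tetraoctylammonium bromide for full effect; nearly all actives have a fitted effect of over 60% in size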
Conditions: LYMP2-024 lymphoblastoid cell viability; series mostly up to 92.2 µM; activity change, negative = cytotoxicity: at the top concentration
Procedure, shortened: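 Steps: seed 2500 cells/well, 5 hr 37 C; add compound, 24 hr 37 C; add CellTiter-Glo, 30 min room temperature; read luminescence. AC50 derived by Hill modelling of concentration-dependent ATP loss.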

| Compound | activity change, negative = cytotoxicity | outcome |
| --- | --- | --- |
| Cc1cn([C@H]2C[C@H](N=[N+]=[N-])[C@@H](CO)O2)c(=O)[nH]c1=O | -7.43% | – |
| COc1ccc2c(c1)c(CC(=O)O)c(C)n2C(=O)c1ccc(Cl)cc1 | -9.12% | – |
| O=c1[nH]cc(F)c(=O)[nH]1 | -29.3% | – |
| Cn1c(=O)c2c(ncn2C)n(C)c1=O | 0.207% | – |
| CC(C)C(=O)Nc1ccc([N+](=O)[O-])c(C(F)(F)F)c1 | -16.3% | – |
| Nc1c2c(nc3ccccc13)CCCC2 | -22.2% | – |
| Nc1ccn([C@H]2CC[C@@H](CO)O2)c(=O)n1 | -2.4% | – |
| NS(=O)(=O)c1cc2c(cc1Cl)NCNS2(=O)=O | 3.79% | – |
| CC(C)NCC(O)c1ccc(O)c(O)c1 (stereo unspecified) | -12.3% | – |
| NCCS(=O)(=O)O | -6.03% | – |
| Cc1ccc(-c2cc(C(F)(F)F)nn2-c2ccc(S(N)(=O)=O)cc2)cc1 | -14% | – |
| CCC1(c2ccccc2)C(=O)NCNC1=O | 2.65% | – |
| COc1ccc2[nH]cc(CCNC(C)=O)c2c1 | 1.96% | – |
| N[C@@H](Cc1c[nH]c2ccc(O)cc12)C(=O)O | -28.6% | – |
| Cc1cn([C@H]2C=C[C@@H](CO)O2)c(=O)[nH]c1=O | – | inactive |
| O=c1c(-c2ccc(O)cc2)coc2cc(O)cc(O)c12 | -25.2% | – |
| Clc1ccc(C(c2ccccc2Cl)C(Cl)Cl)cc1 (stereo unspecified) | -12.5% | – |
| Cn1c(=O)c2[nH]cnc2n(C)c1=O | -3.69% | – |

Experiment: Cell Viability - LYMP2-026 (AID 989);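 further: cells exposed to compound for 24 h at 37 °C; on the % scale 0 is the no-effect control and ±100 the full control effect; nearly all actives have a fitted effect of over 50% in size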
Conditions: LYMP2-026 lymphoblastoid cell viability, qHTS; series mostly up to 92.2 µM; activity change, negative = cytotoxic: at the top concentration
Procedure, shortened: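 Luminescent ATP signal (CellTiter-Glo, 30 min room temperature) measures viable lymphoblastoid cells after 24 hr compound treatment at 37 C. Decreased ATP reflects acute toxicity; AC50 values come from Hill-equation modeling.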

| Compound | activity change, negative = cytotoxic | outcome |
| --- | --- | --- |
| Cc1cn([C@H]2C[C@H](N=[N+]=[N-])[C@@H](CO)O2)c(=O)[nH]c1=O | 4.31% | – |
| COc1ccc2c(c1)c(CC(=O)O)c(C)n2C(=O)c1ccc(Cl)cc1 | -12.6% | – |
| O=c1[nH]cc(F)c(=O)[nH]1 | -30.6% | – |
| Cn1c(=O)c2c(ncn2C)n(C)c1=O | -2.86% | – |
| CC(C)C(=O)Nc1ccc([N+](=O)[O-])c(C(F)(F)F)c1 | -16.6% | – |
| Nc1c2c(nc3ccccc13)CCCC2 | -24.2% | – |
| Nc1ccn([C@H]2CC[C@@H](CO)O2)c(=O)n1 | -0.939% | – |
| NS(=O)(=O)c1cc2c(cc1Cl)NCNS2(=O)=O | 12.5% | – |
| CC(C)NCC(O)c1ccc(O)c(O)c1 (stereo unspecified) | -22.7% | – |
| NCCS(=O)(=O)O | -10.4% | – |
| Cc1ccc(-c2cc(C(F)(F)F)nn2-c2ccc(S(N)(=O)=O)cc2)cc1 | -6.95% | – |
| CCC1(c2ccccc2)C(=O)NCNC1=O | -4.45% | – |
| COc1ccc2[nH]cc(CCNC(C)=O)c2c1 | 4.33% | – |
| N[C@@H](Cc1c[nH]c2ccc(O)cc12)C(=O)O | -6.64% | – |
| Cc1cn([C@H]2C=C[C@@H](CO)O2)c(=O)[nH]c1=O | – | inactive |
| O=c1c(-c2ccc(O)cc2)coc2cc(O)cc(O)c12 | -9.73% | – |
| Clc1ccc(C(c2ccccc2Cl)C(Cl)Cl)cc1 (stereo unspecified) | -5.41% | – |
| Cn1c(=O)c2[nH]cnc2n(C)c1=O | -8.48% | – |
